Results taken from PubChem BioAssay (EPA / NIEHS).
Records with an inconclusive call do not appear. The source made the active and inactive calls. The calls were made as follows, unless noted: active = hit-call score of the fitted dose curve at least 0.9, where 1 is the maximum; inconclusive = response in the unintended direction; inactive = score below 0.9.

Tested on: not listed separately
Test: CCTE_Shafer_MEA_dev_firing_rate_mean: CCTE's Neural Network Formation Assay for Mean Firing Rate, Shafer Lab (AID 2284031; active = hit-call score of the fitted dose curve at least 0.9, where 1 is the maximum; inactive = score below 0.9)
In short: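 Steps: seed rat cortical cells (1.5 x 10^5/well) with laminin on PEI-coated MEA; dose day 0; record DIV 5/7/9/12, full media and compound exchange after DIV 5 and 9 recordings; compute well-mean firing rate AUC.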

Structure (SMILES)	outcome
Nc1nc2ncc(CNc3ccc(C(=O)N[C@@H](CCC(=O)O)C(=O)O)cc3)nc2c(=O)[nH]1	inactive
Cn1c(=O)c2c(ncn2C)n(C)c1=O	inactive
CCC(C)(C)C(=O)O[C@H]1C[C@@H](C)C=C2C=C[C@H](C)[C@H](CC[C@@H]3C[C@@H](O)CC(=O)O3)[C@H]21	inactive
O=C1CCC(N2C(=O)c3ccccc3C2=O)C(=O)N1 (configuration not stated)	inactive
CC[C@H]1OC(=O)[C@H](C)[C@@H](O[C@H]2C[C@@](C)(OC)[C@@H](O)[C@H](C)O2)[C@H](C)[C@@H](O[C@@H]2O[C@H](C)C[C@H](N(C)C)[C@H]2O)[C@](C)(O)C[C@@H](C)C(=O)[C@H](C)[C@@H](O)[C@]1(C)O	inactive
CNCc1ccc(NC(=O)c2c[nH]c3c2C(=O)CCC3)cc1	inactive
COc1ccc(-n2nc(C(F)F)cc2-c2ccc(S(C)=O)cc2)cc1 (configuration not stated)	inactive
O=P(OC(CCl)CCl)(OC(CCl)CCl)OC(CCl)CCl	inactive
CC[C@H](C)C(=O)O[C@H]1C[C@@H](C)C=C2C=C[C@H](C)[C@H](CC[C@@H]3C[C@@H](O)CC(=O)O3)[C@H]21	inactive
NC(=O)NO	inactive

Tested on: not listed separately
Test: CCTE_Shafer_MEA_dev_per_burst_spike_percent: CCTE's Neural Network Formation Assay for Percent of Spikes in a Burst, Shafer Lab (AID 2284032; active = hit-call score of the fitted dose curve at least 0.9, where 1 is the maximum; inactive = score below 0.9;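 as to AC50: fitted as a decrease in burst spike percentage below DMSO baseline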)
In short: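 Value is trapezoidal AUC over recordings on days 5, 7, 9 and 12 of the well-mean fraction of spikes falling in single-electrode bursts; rat cortical cultures exposed continuously from plating, treatment renewed DIV 5 and 9, fitted downward against DMSO.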

Structure (SMILES)	outcome	AC50
Nc1nc2ncc(CNc3ccc(C(=O)N[C@@H](CCC(=O)O)C(=O)O)cc3)nc2c(=O)[nH]1	inactive	–
Cn1c(=O)c2c(ncn2C)n(C)c1=O	inactive	–
CCC(C)(C)C(=O)O[C@H]1C[C@@H](C)C=C2C=C[C@H](C)[C@H](CC[C@@H]3C[C@@H](O)CC(=O)O3)[C@H]21	–	2.74 µM (active)
O=C1CCC(N2C(=O)c3ccccc3C2=O)C(=O)N1 (configuration not stated)	inactive	–
CC[C@H]1OC(=O)[C@H](C)[C@@H](O[C@H]2C[C@@](C)(OC)[C@@H](O)[C@H](C)O2)[C@H](C)[C@@H](O[C@@H]2O[C@H](C)C[C@H](N(C)C)[C@H]2O)[C@](C)(O)C[C@@H](C)C(=O)[C@H](C)[C@@H](O)[C@]1(C)O	inactive	–
CNCc1ccc(NC(=O)c2c[nH]c3c2C(=O)CCC3)cc1	–	1.98 µM (active)
COc1ccc(-n2nc(C(F)F)cc2-c2ccc(S(C)=O)cc2)cc1 (configuration not stated)	inactive	–
O=P(OC(CCl)CCl)(OC(CCl)CCl)OC(CCl)CCl	inactive	–
CC[C@H](C)C(=O)O[C@H]1C[C@@H](C)C=C2C=C[C@H](C)[C@H](CC[C@@H]3C[C@@H](O)CC(=O)O3)[C@H]21	–	10 µM (active)
NC(=O)NO	inactive	–

Tested on: not listed separately
Test: CCTE_Deisenroth_AIME_384WELL_CTox_Active: Cytotoxicity Assessment (CTOX) in CCTE's 384-well Estrogen Receptor Transactivation Assay with AIME metabolic competence (metabolism positive), Deisenroth Lab (AID 2284037);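 also: chemicals first conditioned 2 h by alginate-bound induced rat liver S9 before cells; activity means signal loss indicating cell death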
In short: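 Cytotoxicity in VM7Luc4E2 breast cells, 24 hour, measured as protease-substrate fluorescence loss, after 2-hour metabolic conditioning with induced rat hepatic S9 in alginate microspheres. Concentrations 0.002 - 200 uM, 10 points, bidirectional fitting.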

Structure (SMILES)	outcome	AC50
CCOCCOCCOCCO	inactive	–
CC(C)c1cccc(C(C)C)c1N1C(=O)c2ccc(O)cc2C1=O	inactive	–
Cn1c(=O)c2c(ncn2C)n(C)c1=O	inactive	–
CCN(C(=O)c1cc(C)cc(OC[C@H](C)Nc2ccncc2)c1)C(C)C	inactive	–
CCCCCCCCO	inactive	–
COCCOc1cc2cc(C(=O)NC3CCN(C(C)C)CC3)n(CC(=O)Nc3ccc(Cl)cn3)c2cn1	inactive	–
O=c1n(CC2CO2)c(=O)n(CC2CO2)c(=O)n1CC1CO1 (configuration not stated)	–	136 µM (active)
Cc1c(-c2cccnc2)c2ccccc2n1CCCCC(=O)O	inactive	–
O=C(O)c1cccc(Oc2ccccc2)c1	inactive	–
CC(=O)OCCC(C)C	inactive	–
Cn1c(=O)cc(Oc2ccc(F)cc2F)c2cnc(NCC(C)(C)O)nc21	inactive	–
CC(C)=CCC/C(C)=C\CO	inactive	–
Oc1ccc2c(c1)-c1ccccc1C2	inactive	–
CC1=CC(=O)CC(C)(C)C1	inactive	–
CC(C)CCCCCCCOC(=O)CCCCC(=O)OCCCCCCCC(C)C	inactive	–
Cc1ccc(O)cc1	inactive	–
COc1cccc(-c2ccc(/C=C\CN3CCCCCC3)cc2Cl)c1	inactive	–
CNCc1ccc(NC(=O)c2c[nH]c3c2C(=O)CCC3)cc1	inactive	–
CCCCCCc1ccc(O)cc1O	–	104 µM (active)
CCOC(=O)c1ccc(C2CCC(NC[C@H](O)COc3ccc(O)c(NS(C)(=O)=O)c3)CC2)cc1 (some centres not stated)	–	100 µM (active)
COc1ccc2sc(C(=O)Nc3nnn[nH]3)c(OC(C)C)c2c1	–	45 µM (active)
COCCOCCOCCOC	inactive	–
O=C(O)c1cc(N=Nc2ccc(S(=O)(=O)Nc3ccccn3)cc2)ccc1O	–	100 µM (active)
Nc1ccc(Nc2ccccc2)cc1	inactive	–
On1ccccc1=S	inactive	–
CCCN(C1CCN(C(=O)C2CCNCC2)CC1)[C@@H]1CCc2ccc(OC)cc2C1	inactive	–

Target: Estrogen receptor (Homo sapiens) (UniProt P03372)
Test: CCTE_Deisenroth_AIME_384WELL_LUC_Inactive: CCTE's 384-well Estrogen Receptor Transactivation Assay without AIME metabolic competence (ERTA luciferase; metabolism negative), Deisenroth Lab (AID 2284038);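 also: VM7Luc4E2 breast cells given medium preincubated 2 h with S9-free microspheres; hits raise estrogen receptor luciferase signal so potencies reflect agonists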
In short: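 VM7Luc4E2 ER transactivation, luciferase bioluminescence after 24 h, using medium pre-incubated 2 h with S9-free alginate microspheres. Concentrations 0.002–200 uM; gain of signal fitted relative to 17beta-estradiol.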

Estrogen receptor (Homo sapiens), sequence (P03372 whole entry, looked up): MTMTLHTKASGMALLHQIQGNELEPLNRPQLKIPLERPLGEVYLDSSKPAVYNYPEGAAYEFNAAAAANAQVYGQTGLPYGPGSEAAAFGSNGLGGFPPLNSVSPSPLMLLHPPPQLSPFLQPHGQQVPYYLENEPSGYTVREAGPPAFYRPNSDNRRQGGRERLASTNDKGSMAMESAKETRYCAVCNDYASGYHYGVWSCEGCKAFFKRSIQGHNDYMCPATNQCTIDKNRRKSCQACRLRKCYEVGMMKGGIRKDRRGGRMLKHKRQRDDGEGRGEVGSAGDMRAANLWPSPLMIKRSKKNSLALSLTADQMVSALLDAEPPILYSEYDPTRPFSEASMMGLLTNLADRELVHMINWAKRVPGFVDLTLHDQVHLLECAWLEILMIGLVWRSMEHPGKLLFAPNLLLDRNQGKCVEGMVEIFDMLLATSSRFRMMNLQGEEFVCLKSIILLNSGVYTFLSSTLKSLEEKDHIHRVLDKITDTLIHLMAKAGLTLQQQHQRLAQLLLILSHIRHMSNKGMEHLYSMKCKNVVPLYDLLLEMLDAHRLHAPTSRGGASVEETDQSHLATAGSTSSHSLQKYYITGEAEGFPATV

Structure (SMILES)	outcome
CCCCCCCCO	inactive
Cc1ccc(N)cc1O	inactive
C=CC(=C)CCC=C(C)C	inactive
O=c1n(CC2CO2)c(=O)n(CC2CO2)c(=O)n1CC1CO1 (configuration not stated)	inactive
O=C(O)c1cccc(Oc2ccccc2)c1	inactive
Cn1c(=O)cc(Oc2ccc(F)cc2F)c2cnc(NCC(C)(C)O)nc21	inactive
CCCC(=O)OCC	inactive
COc1cccc(-c2ccc(/C=C\CN3CCCCCC3)cc2Cl)c1	inactive
O=c1[nH]c2ccc(S(=O)CCN3CCC(Cc4ccc(F)cc4)CC3)cc2o1 (configuration not stated)	inactive
CC(C)CCO	inactive
Nc1ccc(Nc2ccccc2)cc1	inactive
